From PubChem BioAssay
The sample as a whole holds a higher share of hits than the screen did.
Lassa entry inh: qHTS for Inhibitors of binding or entry into cells for Lassa Virus. Lassa virus pseudotype entry inhibition, cell reporter. Potency, µM (titrated, usually from 37.9 µM), for inactives: at the top dose activity change, negative = inhibition, hits mostly inhibitors. 300,000 tested, 1.2% active; calls by dose curve; tested in HEK293 cells; note: potency is the fitted concentration of half-maximal effect; % is set by controls: 0 for no effect and ±100 for the full control effect; nearly all actives have a fitted effect of over 50% in size
Cycloheximide cs: Cycloheximide Counterscreen for Small Molecule Inhibitors of Shiga Toxin. 300,000 tested, 12% active. max response, %. cell reporter, cycloheximide protein synthesis inhibition counterscreen; in the data active = max response mostly above about 13%, no sharp cut-off; inactive = mostly below about 14%; note: read at 38.3 µM for the half of the compounds with a filed dose; 0% is about no effect
Vaccinia mCherry: qHTS for Stage-Specific Inhibitors of Vaccinia Orthopoxvirus: mCherry Reporter Primary qHTS; 310,000 tested, 0.63% active; Vaccinia virus mCherry reporter infection, fluorescence; Potency, µM (series often up to 36.5 µM), for the others: at the top dose activity change, negative = inhibition, actives largely listed as inhibitors; calls by dose curve; tested in A549 cells; note: potency is the fitted concentration of half-maximal effect; % is set by controls: 0 for no effect and ±100 for the full control effect; nearly all actives have a fitted effect of over 35% in size
Marburg entry inh: qHTS for inhibitors of binding or entry into cells for Marburg Virus; 300,000 tested, 1.8% active; Marburg virus pseudotyped entry inhibition, cell reporter; Potency, µM (top dose mostly 37.8 µM), for the others: top-dose activity change, negative = inhibition, most hits filed as inhibitors; AID 540276, 2011; calls by dose curve; tested in HEK293 cells; note: potency is the fitted concentration of half-maximal effect; % is set by controls: 0 for no effect and ±100 for the full control effect
Shiga toxin inh: A qHTS for Small Molecule Inhibitors of Shiga Toxin | Vero cells, Shiga toxin protein synthesis inhibition reporter | inhibition, % at 38.7 µM | 290,000 tested, 9.2% active; in the data active = inhibition mostly above about 28%, no sharp cut-off; inactive = mostly below about 43%; note: 0% is about no effect
VACV Venus inh: qHTS for Stage-Specific Inhibitors of Vaccinia Orthopoxvirus: Venus Reporter Primary qHTS; Vaccinia virus Venus reporter expression, fluorescence; Potency, µM (highest dose often 36.5 µM), inactives show at the top dose activity change, negative = inhibition, most hits filed as inhibitors; 330,000 tested, 0.46% active; AID 720580, 2013; calls by dose curve; tested in A549 cells; note: potency is the fitted concentration of half-maximal effect; % is set by controls: 0 for no effect and ±100 for the full control effect; nearly all actives have a fitted effect of over 30% in size
The depositor's hits bear a star; i = inactive; ? = inconclusive; / = not tested or not shown; [ ] = remark or other dose.

SMILES | Lassa entry inh | Cycloheximide cs | Vaccinia mCherry | Marburg entry inh | Shiga toxin inh | VACV Venus inh
COc1ccccc1CC(=O)Nc1ccc(-c2nnc(-c3ccco3)o2)cc1 | -21% | 24* | ? | -25% | 47 | -25%
Cc1nn(-c2ccc(N3CCCC3)nn2)c(C)c1CCC(=O)N1CCN(c2ccc(F)cc2)CC1 | -5%[46.1 µM] | / | -13% | / | / | -17%
O=C(Cn1c(=O)c2ccccc2n(CC(=O)Nc2ccc(Cl)cc2)c1=O)NCCc1ccccc1 | ? | / | -12% | ? | / | -3%
COCCCNC(=S)N/N=C/c1ccc(OC)cc1 | -12% | 10* | i | ? | 13 | -1%
CCOc1ccc(CNC(=O)C2CCN(S(=O)(=O)c3cn(C)cn3)CC2)cc1 | 0%[46.1 µM] | / | -15% | / | / | -13%
O=C(/C=C/C=C/c1ccccc1)CC1(O)C(=O)Nc2ccccc21 (configuration not stated) | ? | 19* | -28% | 0%[46.1 µM] | 37 | -16%
CCN1CCN(c2ccc(NC(=O)c3ccco3)cc2)CC1 | / | 42* | / | / | 34* | /
CN1CCN(S(=O)(=O)c2csc(C(N)=O)c2)CC1 | / | -2 | / | / | -4 | /
COc1ccc(C(=O)c2[nH]c(N)c(C(=O)NCCc3c[nH]c4ccccc34)c2-c2ccc(OC)c(OC)c2)cc1 | / | / | -21% | / | / | -3%
C#CCOc1ccc2c3c(c(=O)oc2c1)CCCC3 | 0%[46.1 µM] | 14* | -14% | 7%[46.1 µM] | / | -20%
Cc1ccc(CN2c3ccccc3-c3nc(SCC(=O)Nc4c(C)cc(C)cc4C)ncc3S2(=O)=O)cc1 | ? | / | -21% | / | / | -16%
COc1ccc(CC(=O)Nc2ccc(C(=O)Nc3ccccc3C(=O)O)cc2)cc1OC | 8% | 23* | i | -16%[46.1 µM] | -16 | -7%
O=C(O/N=C1\CCCc2ccccc21)c1cccc(Cl)c1 | 0% | 13* | / | -8% | 7 | /
CCC(C)NC(=O)Cn1c(=O)n(Cc2ccc(C(=O)NCc3ccc(C)cc3)cc2)c(=O)c2ccccc21 (configuration not stated) | -17%[46.1 µM] | / | -7% | 5%[46.1 µM] | / | -10%
COc1ccc(C(NC(=O)c2cc(OC)ccc2OC)c2ccccc2)cc1 (configuration not stated) | ? | -2 | -9% | ? | -2 | -22%
CCN(CC(=O)N1CCC(C(N)=O)CC1)S(=O)(=O)c1ccc(Cl)cc1 | 11% | 13 | i | 26% | 7 | -5%
Cc1oc(=O)cc(OCc2ccccc2)c1C | / | / | -3% | / | / | -8%
COc1ccc(-c2nnc(SCC(=O)N3CCCC3)o2)cc1 | 0% | 33* | 7% | ? | 67* | -2%
Cc1c(C(=O)Nc2ccccc2)sc2nc[nH]c(=O)c12 | 8% | 15* | i | -2% | -4 | -9%
Cn1cccc1/C=N/NC(=O)c1ccccn1 | / | 31* | -28% | / | 84* | 0%
Cc1cc2n(n1)C(c1ccccc1)CC(c1ccc(Br)cc1)=N2 (configuration not stated) | -1% | 37* | / | -34% | 29* | /
CCc1nnc(NS(=O)(=O)c2ccc(NC(=O)CCC(=O)O)cc2)s1 | / | 0 | / | / | -10 | /
O=C(C=CC=Cc1ccccc1)c1ccc([N+](=O)[O-])cc1 | / | / | -15% | / | / | -22%
COc1ccc(NC(=O)OC(C)C)cc1 | ? | 29* | i | ? | 68* | -14%
CCOC(=O)c1cnn(-c2ccc(C(=O)Nc3ccc(OC(F)(F)F)cc3)cc2)c1N | 11%[46.1 µM] | / | -16% | / | / | -5%
SMILES | Lassa entry inh | Cycloheximide cs | Vaccinia mCherry | Marburg entry inh | Shiga toxin inh | VACV Venus inh
OC(COc1ccc(OCc2ccccc2)cc1)CN1CCOCC1 (configuration not stated) | -18% | 20* | i | 5% | 36 | -11%
CCn1c(SCC(=O)Nc2ccc3c(c2)OCCO3)nnc1-c1c[nH]c2ccccc12 | / | 12* | ? | / | 14 | -25%
COc1cc(C(C#N)N2N=C(c3ccccc3)CC2c2ccccc2)ccc1O (configuration not stated) | 10% | 30* | / | 2% | 87* | /
COC(=O)c1c(OCc2ccccn2)cc(=O)n2c1CCN(Cc1ccc3nsnc3c1)CC2 | / | / | -2% | / | / | 0%
CCCc1ccc2oc(C(=O)N(C)Cc3cnccn3)c(C)c2c1 | / | -5 | / | / | -19 | /
O=c1c2c(-c3ccc([N+](=O)[O-])cc3)csc2nc2n1CCCCC2 | ? | 4 | -7% | ? | 15 | 1%
O=C(OCn1ncc(Cl)c(Cl)c1=O)c1ccccc1Cl | 6.5µM* | -8 | / | 4.6µM* | -10 | /
O=C(CCC(=O)Nc1ccccc1)N/N=C/c1ccco1 | 0% | 6 | / | ? | -5 | /
Cc1cc(C(=O)COC(=O)c2ccc[nH]c2=O)c(C)n1-c1ccc(F)cc1 | -13% | 39* | i | ? | 76* | -10%
COCC(=O)Nc1ccc(F)cc1 | -2%[46.1 µM] | -2 | -14% | ? | 22 | -3%
CCOCC(=O)Nc1ccc(Br)c(C)c1 | 24% | 32* | -14% | ? | 76* | -3%
CC(Sc1nnc2ccccn12)C(=O)Nc1ccc2c(c1)OCCO2 (configuration not stated) | 13% | 21* | -4% | 2%[46.1 µM] | 85* | 5%
COC(=O)c1cc(C(=O)OC)[nH]n1 | 8% | -5 | -16% | 14%[46.1 µM] | 14 | -6%
CN1/C(=C/C=C/c2n(C)c3cc([N+](=O)[O-])c([N+](=O)[O-])cc3[n+]2C)C(C)(C)c2ccccc21 | / | / | -23% | / | / | 51%
O=C(CSc1ccc(-c2ccccc2)nn1)N1CCOCC1 | 3% | 24* | / | ? | 19 | /
CCOC(=O)c1ccc(NC(=O)CCCn2nc(C)c3sc4ccccc4c3c2=O)cc1 | 21%[46.1 µM] | / | -8% | 2%[46.1 µM] | / | -2%
Cc1ccc(OCC(=O)Nc2ccc3c(c2)OCCO3)cc1C | ? | 32* | ? | ? | 178* | -13%
C(=C\c1ccc2ccccc2n1)/c1ccccc1 | / | 13 | 5µM* | / | 16 | ?
CCN(CC)C(=O)C1CCN(S(=O)(=O)c2ccc3c(c2)CCCN3C(=O)C2CCC2)CC1 | ? | 2 | -11% | -6%[46.1 µM] | -5 | 0%
CC(=O)Nc1nc2c(s1)CCc1ccccc1-2 | / | 17 | / | / | 47 | /
